In PubChem BioAssay (Tox21):
Inconclusive results are not listed. Activity calls are given as the source filed them. Calls come from the whole dose curve.

assay: qHTS assay to identify small molecule agonists of the hypoxia (HIF-1) signaling pathway - cell viability counter screen (AID 1224844); conditions: HRE-bla ME-180 viability, CellTiter-Glo luminescence, 17 h; series mostly up to 76.8 µM; activity change, negative = cytotoxicity: at the top concentration; note: nearly all actives have a fitted effect of over 50% in size
From the text: National Center for Advancing Translational Sciences [NCATS]
NIH Chemical Genomics Center [NCGC]
U.S. Environmental Protection Agency [EPA]
National Institutes of Environmental Health Sciences [NIEHS]
National Toxicology Program [NTP]
U.S. Food and Drug Administration [FDA]
Hypoxia-inducible factor-1 (HIF-1) is the major hypoxia-regulated transcription factor that controls cellular responses to low oxygen concentration. HIF-1 is composed of two subunits: hypoxia responsive HIF-1-alpha and constitutively expressed HIF-1-beta, which is also known as aryl hydrocarbon receptor nuclear translocator. During hypoxic conditions, HIF-1-alpha heterodimerizes with HIF-1-beta and translocates into the nucleus where the HIF-1 complex binds to the hypoxia-response element (HRE) and activates expression of target genes such as VEGF (vascular endothelial growth factor). The HIF-1 pathway is essential to normal growth and development, and is involved in the pathophysiology of cancer, inflammation, and ischemia.
Using a beta-lactamase reporter-gene under control of the hypoxia response element, a cell-based assay [CellSensor(TM) HRE-bla ME-180 from Life Technologies, Carlsbad, CA] was used to measure hypoxia-induced signaling. Tox21 10K library compounds were measured for their ability to induce the reporter gene activity. The cytotoxicity of the Tox21 compound library against HRE-bla ME-180 cell line was tested in parallel by measuring cell viability using CellTiter-Glo assay (Promega, Madison, WI) in the same assay wells.
Tox21 Assay Protocol Summary:
HRE-bla ME-180 cells were dispensed at 2,000 cells per well in 6 uL of assay medium containing 0.5% dialyzed FBS into black wall/clear-bottom 1536-well plates using a Multidrop Combi (Thermo Scientific, Waltham, MA) dispenser. After the assay plates were incubated at 37C and 5% CO2 for 5 hrs, 23 nL of compounds dissolved in DMSO, positive controls or DMSO only was transferred to each well of the assay plate using a Pintool station (Kalypsys, San Diego, CA). The assay plates were incubated at 37C and 5% CO2 for 17 hrs. One uL of LiveBLAzerTM B/G FRET substrate (CCF4-AM) (Life Technologies) was added to each well using a Flying Reagent Dispenser (FRD, Aurora Discovery, San Diego, CA). After 2 hr incubation at room temperature, fluorescence intensity (405 nm excitation, 460 nm and 530 nm emissions) was measured using an Envision plate reader (PerkinElmer, Shelton, CT). For cytotoxicity, 4 ul/well of CellTiter-Glo reagent was added into the assay plates using an FRD. After 30 min incubation at room temperature, the luminescence intensity was measured using a ViewLux plate reader (PerkinElmer).
% is set by controls: 0 for no effect and ±100 for the full control effect; potency is the fitted concentration of half-maximal effect.

Compound	activity change, negative = cytotoxicity	Potency
CCOP(=S)(OCC)SCn1nnc2ccccc2c1=O	0.754% (inactive)	–
N#Cc1ccc(Cl)cc1	6.34% (inactive)	–
CCCCCCCCCC(=O)O[C@H]1CC[C@H]2[C@@H]3CCC4=CC(=O)CC[C@@H]4[C@H]3CC[C@]12C	4.99% [at 35.3 µM] (inactive)	–
C[C@@H]1CC[C@H]2[C@@H](C)C(=O)O[C@@H]3O[C@@]4(C)CC[C@@H]1[C@]32OO4	-1.89% [at 35.3 µM] (inactive)	–
CCOS(C)(=O)=O	-23.5% (inactive)	–
CC1C(=O)C[C@]2(C(C)C)C[C@H]12 (stereo not given in full)	6.54% (inactive)	–
O=C(O)COc1ccc(Cl)cc1	0.15% (inactive)	–
CC(C)(C)c1cc([N+](=O)[O-])cc([N+](=O)[O-])c1O	35.2% (inactive)	–
CCCN(CCC)c1c([N+](=O)[O-])cc(S(C)(=O)=O)cc1[N+](=O)[O-]	-0.141% (inactive)	–
O=Cc1ccc2c(c1)OCO2	-1.61% (inactive)	–
O=C(O)C1(c2ccc3c(c2)OC[C@H](Cc2ccc(-c4ccccc4)cc2)[C@H]3O)CCCC1	–	17.4 µM (active)
COP(=O)(OC)O/C(=C/Cl)c1cc(Cl)c(Cl)cc1Cl	-15.5% (inactive)	–
ClCC(Br)CBr (stereo not given)	-3.67% (inactive)	–
O=C1CN=C(c2ccccc2)c2cc(Cl)ccc2N1CC1CC1	-14.9% (inactive)	–
CC(C)=CCOc1c2occc2cc2ccc(=O)oc12	-2.02% [at 35.3 µM] (inactive)	–
COc1cc(Cl)c(OC)cc1Cl	-1.09% (inactive)	–
CN1C(=O)NC(=O)C(C)(C2=CCCCC2)C1=O (stereo not given)	-0.0183% [at 35.3 µM] (inactive)	–
CCBr	-0.0395% (inactive)	–
O=Cc1ccc(Cl)cc1Cl	0.271% (inactive)	–
O=C(CBr)Nc1ccc(Cl)cc1C(=O)c1ccccc1F	2.44% [at 35.3 µM] (inactive)	–

Compound	activity change, negative = cytotoxicity	Potency
O=C(Nc1ccccc1)Nc1cnns1	13.5% (inactive)	–
O=C(O)CC(Cl)C(=O)O (stereo not given)	-4.72% (inactive)	–
CCCCN=C=O	-1.12% (inactive)	–
CCCCC(CC)COP(=O)(Oc1ccccc1)Oc1ccccc1 (stereo not given)	-0.593% (inactive)	–
CCCCCCC#N	-1.31% (inactive)	–
O=S1(=O)OC(c2cc(Br)c(O)c(Br)c2)(c2cc(Br)c(O)c(Br)c2)c2ccccc21	–	6.34 µM (active)
O=C(OC1CCCCC1)c1ccccc1C(=O)OC1CCCCC1	-10.9% (inactive)	–
O=[N+]([O-])c1ccc(F)c([N+](=O)[O-])c1	–	12.4 µM (active)
CCCCOC(=O)c1ccccc1C(=O)OCc1ccccc1	–	inactive
Cn1cc[n+](C)c1 (tested in a mixture with another compound)	0.288% (inactive)	–
CCC(C)(NC(=O)c1cc(Cl)c(C)c(Cl)c1)C(=O)CCl (stereo not given)	–	34.9 µM (active)
O=C(NC(=O)c1c(F)cccc1F)Nc1ccc(OC(F)(F)C(F)OC(F)(F)F)c(Cl)c1 (stereo not given)	9.96% [at 35.3 µM] (inactive)	–
Sc1ccccc1Cl	-1.09% [at 35.3 µM] (inactive)	–
CCOc1nc(F)cc2nc(S(=O)(=O)Nc3c(Cl)cccc3Cl)nn12	-1.14% (inactive)	–
Cc1ccc(N)cc1C	1.19% (inactive)	–
O=C(CBr)OCc1ccccc1	7.25% (inactive)	–
O=C1C(Cl)C(CCl)CN1c1cccc(C(F)(F)F)c1 (stereo not given)	-0.73% (inactive)	–
CCCN(CC1CC1)c1c([N+](=O)[O-])cc(C(F)(F)F)cc1[N+](=O)[O-]	2.92% (inactive)	–
BrCCCCBr	1.79% (inactive)	–
C=C(C#N)CCC#N	8.29% (inactive)	–
